{"source": "PubChem BioAssay AID1259374", "about": "(The Scripps Research Institute Molecular Screening Center, 2018)", "note": "Screen size: about 650,000 compounds; about 5,900 (0.91%) were called active. What follows is part of a selection rich in actives, with near analogues and random picks from the rest. Values without a mark were called inactive. Rule as the data show it: active = inhibition above about 50%; inactive = the rest."}
{"target": "Microphthalmia-associated transcription factor (Homo sapiens) (UniProt O75030)", "sequence (O75030 whole entry, looked up)": "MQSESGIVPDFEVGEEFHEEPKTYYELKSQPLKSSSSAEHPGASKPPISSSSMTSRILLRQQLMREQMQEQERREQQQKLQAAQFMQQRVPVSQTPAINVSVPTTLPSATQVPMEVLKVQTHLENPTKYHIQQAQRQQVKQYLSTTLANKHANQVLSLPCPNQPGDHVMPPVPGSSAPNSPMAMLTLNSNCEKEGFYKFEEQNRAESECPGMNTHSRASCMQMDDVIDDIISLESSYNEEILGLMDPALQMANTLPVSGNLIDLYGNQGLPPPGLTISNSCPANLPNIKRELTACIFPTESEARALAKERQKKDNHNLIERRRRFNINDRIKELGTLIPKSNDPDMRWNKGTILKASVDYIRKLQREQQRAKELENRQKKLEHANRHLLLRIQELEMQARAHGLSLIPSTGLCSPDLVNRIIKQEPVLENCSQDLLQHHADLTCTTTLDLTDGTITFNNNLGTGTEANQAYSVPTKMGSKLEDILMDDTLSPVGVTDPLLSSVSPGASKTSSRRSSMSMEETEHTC", "test": "MITF inhibitors, primary screen, biochemical, AlphaScreen, human (AID 1259374);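 also: 0% = vehicle wells with protein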", "details": "AlphaScreen MITF homodimerization, bead proximity signal; at 2.6 µM; hits give high values"}
{"smiles": "CCS(=O)(=O)N1CCC(c2nnc(C3CC3)s2)CC1", "inhibition": "1.6%"}
{"smiles": "C/C(=N\\Nc1ccc(Cl)nn1)c1ccccc1O", "inhibition": "61.1% (active)"}
{"smiles": "Cc1cc(OCCCCN2CCOCC2)ccc1C(C)C", "inhibition": "27.1%"}
{"smiles": "CN(CCc1ccccn1)Cc1cccnc1", "inhibition": "73.8% (active)"}
{"smiles": "O=C(Nc1cncc(-c2ccncc2)c1)C1COc2ccccc2O1", "note": "(stereo not given)", "inhibition": "17.1%"}
{"smiles": "CCOc1ccc(CN2CCN(Cc3cc(OC)ccc3O)CC2)cc1", "inhibition": "20.6%"}
{"smiles": "CCNc1nc(NCC)nc(C(=O)O)n1", "inhibition": "55.1% (active)"}
{"smiles": "O=S(=O)(c1ccc(F)cc1)N1CCN(Cc2ccccc2F)CC1", "inhibition": "3%"}
{"smiles": "COc1ccc(Cn2nc(-c3ccncc3)oc2=O)cc1", "inhibition": "3.66%"}
{"smiles": "CCOC(=O)N1CCC(N(CCOC)C(=S)Nc2ccccc2F)CC1", "inhibition": "-9.05%"}
{"smiles": "COc1ccc(C(=O)COC(=O)CNS(=O)(=O)/C=C/c2ccc(C)cc2)cc1OC", "inhibition": "74.8% (active)"}
{"smiles": "CCNC(=S)NNC(=O)c1cccc(S(=O)(=O)Nc2ccc(C)cc2C)c1", "inhibition": "6.71%"}
{"smiles": "CCOC(=O)c1ccccc1NC(=O)C1CC(=O)N(c2ccc(Cl)c(Cl)c2)C1", "note": "(stereo not given)", "inhibition": "-0.38%"}
{"smiles": "COc1ccc(OC)c(CN2CCN(Cc3ccc(Cl)cc3)CC2)c1", "inhibition": "82.1% (active)"}
{"smiles": "Cc1nc(NC(=O)c2cc(Br)ccc2Cl)sc1C", "inhibition": "53.2% (active)"}
{"smiles": "N#Cc1c(/N=C/c2ccccc2OCC(=O)O)sc2c1CCCC2", "inhibition": "2%"}
{"smiles": "Cc1ccc(C2CC(c3ccc(Br)cc3)=NN2C(=O)CSc2nnc(CNC(=O)COc3ccccc3)n2C)cc1", "note": "(stereo not given)", "inhibition": "-9.25%"}
{"smiles": "Cc1ccc(-c2nc(C#N)c(NCCCn3ccnc3)o2)cc1", "inhibition": "-5.46%"}
{"smiles": "CN1CCc2cc(CNC(=O)CC3C(=O)NCCN3CCc3ccccc3)ccc21", "note": "(stereo not given)", "inhibition": "-15.3%"}
{"smiles": "O=C(/C=C/c1ccc([N+](=O)[O-])cc1)NCCSC1CCCCC1", "inhibition": "27.9%"}
{"smiles": "O=C(Cc1ccccc1[N+](=O)[O-])NNC(=O)Nc1ccccc1C(F)(F)F", "inhibition": "13.8%"}
{"smiles": "COc1ccc(C(=O)Nc2ccc3scnc3c2)cc1", "inhibition": "-2.75%"}
{"smiles": "Cc1ccc(N2C(=O)CN(S(C)(=O)=O)CC2(C)C(=O)NC2CCCC2)cc1C", "note": "(stereo not given)", "inhibition": "-2.11%"}
{"smiles": "CC(=O)Oc1ccccc1C(=O)Nc1ccc(Cl)c(Cl)c1", "inhibition": "0.46%"}
{"smiles": "Cc1ccc(OCCCCNC(C)(C)C)cc1C", "inhibition": "1.35%"}
{"smiles": "O=C(NCCc1ccccc1)c1c[nH]c2ccc(S(=O)(=O)N3CCc4ccccc43)cc2c1=O", "inhibition": "5.29%"}
{"smiles": "CCOc1ccc(-c2ccc(C)c(NC(=O)c3cccs3)c2)nn1", "inhibition": "0.28%"}
{"smiles": "O=C(O)CCC(=O)Nc1ccc([N+](=O)[O-])cc1", "inhibition": "-7.16%"}
{"smiles": "COCC(=O)Nc1ccc2nc(C)n(-c3ccc(F)cc3)c(=O)c2c1", "inhibition": "-0.07%"}
{"smiles": "CCN(CC(=O)NCc1ccc(Cl)cc1)Cn1nnc2ccccc21", "inhibition": "85.1% (active)"}
